# High-throughput results (PubChem BioAssay)
# TDP1 block – inhibitors of human tyrosyl-DNA phosphodiesterase TDP1 | recombinant TDP1, AlphaScreen DNA substrate cleavage | 350,000 compounds, 0.28% hits | Q9NUW8 | AID 485290 | Potency, µM (doses to about 130 µM), for inactives: at the top dose activity change, negative = inhibition, actives largely listed as inhibitors; note: nearly all actives have a fitted effect of over 40% in size
#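 Recombinant E. coli-expressed Tdp1 (1 nM) preincubated with compound 15 min at RT, then 5'-biotin/3'-phosphotyrosine-FITC DNA substrate (15 nM) added for 5 min. AlphaScreen beads (10 ug/ml) added, 10 min RT; tyrosine-FITC cleavage read as signal loss.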
# DT40 TDP1 no CPT – qHTS for Inhibitors of human tyrosyl-DNA phosphodiesterase 1 (TDP1): qHTS in cells in absence of CPT | 420,000 compounds, 15% hits | Potency, µM (highest dose often 46.2 µM), inactives show at the highest dose activity change, negative = growth inhibition, actives largely listed as inhibitors | DT40 Tdp1-/- hTDP1 cells, no CPT, ATP luminescence, 48 h; note: nearly all actives have a fitted effect of over 55% in size
#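 Camptothecin absent (DMSO only). Human TDP1-complemented DT40 knockout cells, 400 cells/well, 37 °C for minimum 48 hr; ATP measured via CellTiter-Glo, 30 min dark incubation, luminescence.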
# DT40 TDP1 CPT – growth inhibition of DT40 Tdp1-/-;hTDP1 cells with camptothecin (screen for TDP1 inhibitors) | chicken DT40 Tdp1-/-;hTDP1 cells + 20 nM CPT, ATP luminescence, 48 h | Potency, µM (titrated, usually from 46.2 µM), inactives show at the top dose activity change, negative = growth inhibition, usual class: inhibitors | 420,000 compounds, 12% hits; note: nearly all actives have a fitted effect of over 55% in size
#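 Chicken DT40 Tdp1-/- cells complemented with human TDP1, 400 cells/well, exposed to compounds plus 20 nM camptothecin for at least 48 h at 37 C; viability read as ATP content by CellTiter-Glo luminescence.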
# RORg inh – inhibitors of mouse ROR gamma transcriptional activity. AID 2551. 310,000 compounds, 5.4% hits. Drosophila S2 Gal4-RORgamma UAS-luciferase reporter, 20 h. P51450. Potency, µM (highest dose often 53.6 µM), without a hit: top-dose activity change, negative = inhibition, most hits filed as inhibitors; note: nearly all actives have a fitted effect of over 60% in size
# Target sequence (P51450 whole entry, looked up, the tested form may be a part): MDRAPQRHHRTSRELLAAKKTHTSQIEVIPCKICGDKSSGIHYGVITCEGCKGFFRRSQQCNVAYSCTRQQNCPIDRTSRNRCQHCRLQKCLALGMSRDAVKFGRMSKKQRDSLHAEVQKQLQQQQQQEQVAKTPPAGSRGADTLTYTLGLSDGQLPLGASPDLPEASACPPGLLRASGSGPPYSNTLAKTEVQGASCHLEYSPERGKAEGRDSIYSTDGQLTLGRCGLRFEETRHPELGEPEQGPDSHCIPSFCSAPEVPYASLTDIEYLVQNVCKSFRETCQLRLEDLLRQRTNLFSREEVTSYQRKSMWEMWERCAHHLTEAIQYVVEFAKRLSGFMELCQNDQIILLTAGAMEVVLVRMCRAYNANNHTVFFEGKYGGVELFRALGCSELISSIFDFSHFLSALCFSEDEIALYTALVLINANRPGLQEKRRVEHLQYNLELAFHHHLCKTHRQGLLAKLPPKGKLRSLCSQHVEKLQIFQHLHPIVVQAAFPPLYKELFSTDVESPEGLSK
#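 Luciferase reporter read in Schneider cells carrying Gal4-RORγ (mouse) and UAS-Photinus luciferase; cells given compound 1 h before 700 uM copper sulfate induction, then incubated 20 h at ambient temperature.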
# VP16 counter – counter-screen for ROR gamma inhibitors: Gal4-VP16 reporter; Drosophila S2 Gal4-VP16 UAS-luciferase, luminescence, 20 h; Potency, µM (highest dose often 53.6 µM), for inactives: at the top dose activity, negative = inhibition, most hits filed as inhibitors; 310,000 compounds, 3.5% hits; AID 2546;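 note: Gal4-VP16 expression switched on by copper sulfate through the metallothionein promoter; nearly all actives have a fitted effect of over 50% in size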
# * marks the source's active call; other numbers are inactive results; ? = inconclusive; . = no result shown; ! = a repeat was not active; [ ] = remark or other dose. Most compounds without a hit are left out; they make up all but 19% or so of the library. Calls come from the whole dose curve; as a rule, active = well fitted curve in the direction sought with a large enough effect; inconclusive = small, poorly fitted or top-dose-only effect, or another doubt; inactive = no such curve, though single readings can be large; an effect the other way counts as inactive or inconclusive. % is set by controls: 0 for no effect and ±100 for the full control effect; potency is the fitted concentration of half-maximal effect.
SMILES,TDP1 block,DT40 TDP1 no CPT,DT40 TDP1 CPT,RORg inh,VP16 counter
COc1ccccc1N1CCN(S(=O)(=O)c2ccc3c(c2)oc(=O)n3C)CC1,7%,?,-3%,26%,-13%
CCN(CC)CCCN=Cc1c(O)n(-c2ccccc2F)c(=O)[nH]c1=O,2%,-2%,-12%,-1%,-3%
NC(=S)/N=C/c1c(O)[nH]c(=O)[nH]c1=O,-6%,-25%,11%,-18%,5%
CC1CCC(C(C)C)C(OP(=O)(c2ccc(N(C)C)cc2)C(O)c2cccnc2)C1 (centres undefined),1%,.,.,?,2%
CC(C)CN1Cc2ccccc2-n2nncc2C1,.,-20%,-14%,.,.
COc1ccc(C(=O)c2c(C)n(CCN3CCOCC3)c3ccccc23)cc1,5%,24µM*,?,27%,-7%
COc1ccc(C(=O)C2CCCN(Cc3ccsc3)C2)cc1OC (centres undefined),3%,-29%,-24%,11%,-7%
C[C@@H]1CC[C@@]2(NC1)O[C@H]1C[C@H]3[C@@H]4CC=C5C[C@@H](O)CC[C@]5(C)[C@H]4CC[C@]3(C)[C@H]1[C@@H]2C,.,7%,0%,0%,-13%
CCOC(=O)[C@]12Cc3cc(OC)ccc3[C@H]1N(C1CCCCC1)C(=O)c1ccccc12,.,2.3µM*,2.1µM*,.,.
C=C1C(=O)O[C@@H]2C[C@@H](C)[C@H]3C=CC(=O)[C@]3(O)C[C@@H]12,5%,4.6µM*,4.6µM*,7.1µM*,?
O=[N+]([O-])c1c(Cl)cccc1-c1c[nH]cc1Cl,.,15µM*,21µM*,?,?
Cc1c(O)c(O)cc2c1CC=C1[C@]3(C)CC[C@]4(C)CC[C@@](C)(C(=O)O)CC4[C@]3(C)CC[C@]12C (some centres undefined),13%[56.1 µM],4.1µM*,7.3µM*,?,13µM*
COc1ccc(Nc2nc(NC(C)C)nc3ccsc23)cc1OC,.,18µM*,18µM*,.,.
O=c1c2ccccc2nc(-c2ccco2)n1-c1ccc(Br)cc1,.,16µM*,12µM*,29%,-4%
Cn1cc(C=C2C(=O)NC(=O)NC2=O)c2ccccc21,.,-2%,6%,1%,-5%
CN(C)P(=NC(=S)c1cccn1C)(N(C)C)N(C)C,6%,4.1µM*,8.2µM*,7.9µM*,16µM*
CCOC(=O)c1cc(C)sc1/N=C/C1C(=O)NC(=S)NC1=O,-4%,-18%,4%,16µM*,4%
CN[C@H]1C[C@H]2O[C@@](C)([C@H]1OC)n1c3ccccc3c3c4c(c5c6ccccc6n2c5c31)C(=O)NC4,9%,.,.,?,6.3µM*
CC1OC(O[C@@H]2C(O)CC(O[C@@H]3C(O)C[C@@H](OC4CC[C@]5(C)[C@H](CC[C@H]6[C@@H]5CC[C@]5(C)C(C7=CC(=O)OC7)C(O)C[C@@]65O)C4)OC3C)OC2C)CC(O)C1O (some centres undefined),14%[56.1 µM],-14%,0%,2.2µM*,-3%
CCCC(=O)c1cc(CP(=O)(OCC)OCC)oc1C,1%,4%,-21%,-3%,-9%
COC(=O)C1=C(c2ccc(OCc3ccccc3)cc2)C[C@@H]2CC[C@H]1N2C(=O)NCc1ccc(N(C)C)cc1,10%,?,?,.,.
O=c1cccc2n1CC1CC2CN(Cc2c(Cl)cccc2Cl)C1 (centres undefined),3%,-16%,-5%,-28%,7%
CCOC(=O)[C@]12Cc3cc(Cl)ccc3[C@H]1N(C(C)C)C(=O)c1ccccc12,.,3.3µM*,2.6µM*,.,.
COc1ccc2cc1Oc1ccc(cc1)C[C@H]1c3cc(c(OC)cc3CCN1C)Oc1c(OC)c(OC)cc3c1[C@H](C2)N(C)CC3,11%,11µM*!,5µM*!,?,?
COC(=O)C1=C(c2ccc(C(C)=O)cc2)C[C@@H]2CC[C@H]1N2C(=O)N1CCOCC1,3%,?,-22%,.,.
SMILES,TDP1 block,DT40 TDP1 no CPT,DT40 TDP1 CPT,RORg inh,VP16 counter
CSc1nc2ccccc2n1C(=O)Oc1ccccc1,0%,-18%,?,-1%,5%
Cc1ccc(-n2nc(C)c3c2OC(N)=C(C#N)C3c2cccs2)cc1 (centres undefined),13%,-2%,-1%,23%,?
O=C(Nc1ccc(OC(F)(F)F)cc1)Oc1ccccc1N1CCCCC1,1%,?,?,-1%,3%
CC(=O)O[C@H]1CC[C@@]2(C)C(=CC(=O)C3C2CC[C@@]2(C)C3C[C@H](OC(C)=O)[C@@H]2OC(C)=O)C1 (some centres undefined),-1%,?,?,.,.
CCC(=O)O[C@H]1CC[C@H]2[C@@H]3CCC4=CC(=O)CC[C@]4(C)[C@H]3CC[C@]12C,-6%[56.1 µM],?,?,3%[2.98 µM],-12%[17 µM]
COC(=O)C1=C(c2cccc(OCc3ccccc3)c2)C[C@@H]2CC[C@H]1N2C(=O)NC1CCN(Cc2ccccc2)CC1,5%,6.5µM*,6.5µM*,.,.
CCSc1nc2n(n1)C(c1ccc(Cl)cc1Cl)C(C(=O)Nc1ccccc1C)=C(C)N2 (centres undefined),0%,13µM*,18µM*,.,.
CC(=O)O[C@@H]1[C@@H](O)C2OC3C=C(C)C(=O)[C@@H](O)[C@]3(CO)C1(C)C21CO1 (some centres undefined),4%,.,.,0.63µM*,0.11µM*
CCOc1ccccc1CN1C2CCC1CC(c1ccc(C)cc1)C2 (centres undefined),.,18µM*,23µM*,-38%,14%
Nc1c(C(=O)NCCc2ccccc2)c2nc3ccccc3nc2n1CCN1CCOCC1,5%,16µM*,21µM*,2%,-23%
COC1C(O)C(C)O[C@H](OC2CC[C@@]3(C=O)C4CC[C@]5(C)C(C6=CC(=O)OC6)CC[C@@]5(O)C4CC[C@@H]3C2)C1O (some centres undefined),10%[56.1 µM],0.37µM*,0.65µM*,12%,-2%
CC(C)[C@@]1(NC(=O)[C@@H]2C[C@H]3c4cccc5[nH]cc(c45)C[C@@H]3N(C)C2)O[C@]2(O)[C@H]3CCCN3C(=O)[C@H](Cc3ccccc3)N2C1=O,14%[21 µM],.,.,22%[16.9 µM],-1%[17 µM]
O=c1c2ccccc2nc(Cc2ccccc2)n1-c1ccccc1,.,15µM*,?,33%,26%
CC(C)OP(=O)(OC(C)C)C(Nc1ccc([N+](=O)[O-])cc1)c1cccc([N+](=O)[O-])c1 (centres undefined),6%,18µM*,?,29%,2%
CN(C)C(=S)SSC(=S)N(C)C,14%[56.1 µM],0.15µM*,0.15µM*,0.11µM*,1µM*!
CCCCNC(=S)N1CCn2cccc2C1c1cccnc1 (centres undefined),9%,-17%,-12%,12%,7%
CC1C(=O)OC2C1CC[C@@]1(C)C=CC(=O)[C@@]3(C)O[C@@]213 (some centres undefined),11%[56.1 µM],?,?,?,16%
Cc1ccccc1C(O)(Cc1ccccc1)C1CN2CCC1CC2 (centres undefined),4%,18µM*,18µM*,?,0%
